Here are results for eight compounds from PubChem BioAssay (Tox21).

SMILES strings stand for the structures. Where “and” joins values, the source holds several entries; their conditions need not be identical. Equal values may be shown once. Records with an inconclusive call do not appear. Where a structure was tested more than once in an assay, its records may differ in their call. Calls of active or inactive are those of the source. Unless noted, calls come from the whole dose curve. Peptide text beside a SMILES is read from it.

Assay [1] can be described thus: Nuclear factor erythroid 2-related factor 2/antioxidant responsive element (Nrf2/ARE) small molecule agonists: luciferase reporter gene qHTS assay in human keratinocytes (AID 1919969). Note: nearly all actives have a fitted effect of over 35% in size. Background: In a reporter assay the amount or activity of a reporter protein is the signal.
Assay [2] concerns the target KiSS-1 receptor (Homo sapiens) (UniProt Q969F8). Kind of assay: Human kisspeptin (KISS1R) small molecule agonists, calcium flux assay in KISS1R-HEK293 cells (AID 1920064; active = well fitted activation curve with a large enough effect in the repeat runs). In a few lines:
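Cell line: HEK293, stable human KISS1R. Dye loading 1 h at 37 C after 18 h culture. Read: kinetic fluorescence, 480/540 nm, 3 min at 1 s intervals.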
Background: A change in cytosolic calcium serves as a functional read-out for many receptors and channels.

Assay [3] is described as follows: G protein-coupled receptor (GPCR) small molecule agonists, calcium flux assay: HEK293 wild type cell line counter screen (AID 1920065). In a few lines: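 Tox21 10K compounds, 15 concentrations each in triplicate, pin-transferred in DMSO onto dye-loaded cells; kinetic read at 480/540 nm for 3 min, 1 s intervals.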
Assay [4] is described as follows: p53 small molecule agonists, cell-based qHTS assay with rat liver microsomes (AID 1963578). A digest of the protocol: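 With rat liver microsomes and NADPH present (0.5 mg/mL final each), p53RE-bla cells are treated with compound for 16 h at 37 C. LiveBLAzer detection mixture is then applied for 2 h at room temperature in the dark.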
A general note: In qHTS, concentration-response curves come from the screen itself.

A short description of assay [5]: p53 small molecule agonists, cell-based qHTS assay with human liver microsomes: qHTS cell viability counter screen (AID 1963579). Note: nearly all actives have a fitted effect of over 45% in size. A digest of the protocol:
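In this multiplexed counter screen, the reporter plates were subsequently treated with CellTiter-Glo so that cell viability, reflected by luminescence, could be recorded for p53RE-bla cells dosed 16 h with compounds under microsomal activation (HLM and NADPH).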

Assay [6] can be described thus: p53 small molecule agonists, cell-based qHTS assay with rat liver microsomes: qHTS cell viability counter screen (AID 1963580). Note: nearly all actives have a fitted effect of over 45% in size. In a few lines:
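After the beta-lactamase ratio was read, CellTiter-Glo was added to the same wells and luminescence measured at 30 min; cells had been treated 16 h at 37 C with compounds, rat liver microsomes and NADPH (0.5 mg/mL final each).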

A short description of assay [7]: p53 small molecule agonists, cell-based qHTS assay: qHTS cell viability counter screen (AID 1963581). Note: nearly all actives have a fitted effect of over 45% in size. A digest of the protocol:
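ATP content measured by luminescence in HCT-116 p53RE-bla cells treated 16 h at 37 C, same wells as the reporter screen.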

A short description of assay [8]: p53 small molecule agonists, cell-based qHTS assay (AID 1963582; active = well fitted activation curve with a large enough effect in the signal ratio in the repeat runs, not every such curve was filed as active; the % refers to the signal ratio). A digest of the protocol: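 16 h compound exposure (37 C) of p53 response element–bla cells, preceded by 5 h recovery at 37 C/5% CO2; read-out via LiveBLAzer B/G FRET substrate, 2 h RT, fluorescence intensity.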
Assay [9] addresses 5-hydroxytryptamine receptor 2A (Homo sapiens) (UniProt P28223). Kind of assay: 5-hydroxytryptamine receptor 2A (HTR2A) small molecule antagonists, cell-based qHTS assay (AID 1963586). Note: nearly all actives have a fitted effect of over 45% in size. In a few lines:
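CHO cells stably expressing human HTR2A were plated for 18 h at 37 C, then loaded with calcium dye for 1 h. Compounds were preincubated 5 min at room temperature before DOI (4 nM solution) was added. Kinetic fluorescence was read for 3 min.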

Assay [10] has the same target. Kind of assay: 5-hydroxytryptamine receptor 2A (HTR2A) small molecule agonists, cell-based qHTS assay (AID 1963587). Note: nearly all actives have a fitted effect of over 30% in size. A digest of the protocol:
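CHO cells stably expressing human HTR2A, plated 18 h, loaded with calcium dye 1 h at 37 C. Agonist mode: compounds added and intracellular calcium fluorescence recorded kinetically for 2 min at 1 sec intervals.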

Assay [11] addresses Muscarinic acetylcholine receptor M1 (Homo sapiens) (UniProt P11229). Kind of assay: Cholinergic receptor muscarinic 1 (CHRM1) small molecule antagonists, cell-based qHTS assay (AID 1963588). Note: nearly all actives have a fitted effect of over 40% in size. Note: potency is the fitted concentration of half-maximal effect. A digest of the protocol:
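Compounds were tested at 15 concentrations in three independent runs. Dye-loaded CHRM1-CHO cells were exposed 5 min at room temperature before stimulation by acetylcholine added at 50nM. Intracellular calcium was read kinetically on FDSS for 3 min.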

For assay [12] the target is unchanged. Kind of assay: Cholinergic receptor muscarinic 1 (CHRM1) small molecule agonists, cell-based qHTS assay (AID 1963589). Note: nearly all actives have a fitted effect of over 35% in size. In a few lines:
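Homogeneous fluorescence calcium flux, agonist mode. Human M1-expressing CHO cells; compound dosed at 15 concentrations, three independent runs; signal sampled every 1 sec.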

A short description of assay [13]: cAMP Responsive Elements (CRE) small molecule agonists, cell-based qHTS assay (AID 1963590). A digest of the protocol:
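HEK 293T cells stably bearing CRE-bla were plated at 2,000 cells per well and rested 18 h. Compounds, positive controls or DMSO were added for 3 h at 37 C. LiveBLAzer B/G substrate was then loaded for 2 h at room temperature.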

Assay [14] in a line: cAMP Responsive Elements (CRE) small molecule antagonists, cell-based qHTS assay (AID 1963591; active = well fitted inhibition curve with a large enough effect in the signal ratio in the repeat runs, not every such curve was filed as active; the % refers to the signal ratio). In a few lines:
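First, CRE-bla HEK293T cells settled 18 h at 37 C. Next, compound and 0.25 uM final NKH477 were applied for 3 h. Last, LiveBLAzer B/G substrate was loaded for 2 h at room temperature.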

Assay [15] addresses Beta-2 adrenergic receptor (Homo sapiens) (UniProt P07550). Kind of assay: Adrenergic beta2 receptor (ADRB2) small molecule antagonists, cell-based qHTS assay (AID 1963592). Note: series mostly up to about 92 µM; nearly all actives have a fitted effect of over 50% in size. A digest of the protocol:
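Assay format: CHO-ADRB2 cells, 18-20hr seeding at 37C/5% CO2, then compound plus 1nM isoproterenol agonist mix for 0.5hr RT. Homogeneous time-resolved fluorescence cAMP detection after 1hr, expressed as 665/615 nm ratio.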

The target is the same in assay [16]. Kind of assay: Adrenergic beta2 receptor (ADRB2) small molecule agonists, cell-based qHTS assay (AID 1963593).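 Note: CHO cells stably overexpressing human ADRB2.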 In a few lines: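 CHO cells stably over-expressing ADRB2 were plated overnight at 37C, then dosed with compounds plus a stimulation mix containing 100uM IBMX and 25uM Ro-20-1724 for 0.5hr at room temperature. cAMP was measured by HTRF competition, 1hr.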

Assay [17] has as its target D(2) dopamine receptor (Homo sapiens) (UniProt P14416). Kind of assay: Dopamine D2 receptor (DRD2) small molecule agonists, cell-based qHTS assay (AID 1963594). Note: nearly all actives have a fitted effect of over 35% in size. A digest of the protocol: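 HEK293 cells stably expressing human DRD2, pre-treated with PDE inhibitor Ro20-1724 (0.1 mM final) and compound 10 min at room temperature, then stimulated with NKH477 (200nM […]) for 30 min. cAMP read by HTRF (665/620 nm).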

In assay [18] the target is Gonadotropin-releasing hormone receptor (Homo sapiens) (UniProt P30968). Kind of assay: Human gonadotropin-releasing hormone receptor (GnRHR) small molecule agonists, calcium flux assay in GnRHR-HEK293 cells (AID 1920063). Note: nearly all actives have a fitted effect of over 35% in size. A digest of the protocol:
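Compounds dissolved in DMSO are pin-transferred onto dye-loaded GnRHR-HEK293 cells, which were seeded 18 h before at 37 C/5% CO2. Calcium signal is read as fluorescence intensity at 1 s intervals for 3 min.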

Assay [19] has as its target D(2) dopamine receptor (Homo sapiens) (UniProt P14416). Kind of assay: Dopamine D2 receptor (DRD2) small molecule antagonists, cell-based qHTS assay (AID 1963595; active = well fitted inhibition curve with a large enough effect in the signal ratio in the repeat runs, with a control signal flat; the % refers to the signal ratio). In a few lines: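 HEK293 cells stably expressing DRD2, preincubated with 0.1 mM Ro20-1724 and compounds 10 min, were stimulated with 200 nM NKH477 plus 12 nM quinpirole for 30 min at room temperature; cAMP measured by HTRF (665/620 nm).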

The nature of assay [20]: p53 small molecule agonists, cell-based qHTS assay with human liver microsomes (AID 1963577).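 Note: p53 response element beta-lactamase reporter cells with liver microsomes plus NADPH.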 In a few lines: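 16 h, 37 C exposure of p53RE-bla cells to compounds with human liver microsomes and NADPH (0.5 mg/mL final each); detection via LiveBLAzer mixture, 2 h dark at room temperature.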

Chain of Gonadotropin-releasing hormone receptor (Homo sapiens) (P30968 whole entry, looked up): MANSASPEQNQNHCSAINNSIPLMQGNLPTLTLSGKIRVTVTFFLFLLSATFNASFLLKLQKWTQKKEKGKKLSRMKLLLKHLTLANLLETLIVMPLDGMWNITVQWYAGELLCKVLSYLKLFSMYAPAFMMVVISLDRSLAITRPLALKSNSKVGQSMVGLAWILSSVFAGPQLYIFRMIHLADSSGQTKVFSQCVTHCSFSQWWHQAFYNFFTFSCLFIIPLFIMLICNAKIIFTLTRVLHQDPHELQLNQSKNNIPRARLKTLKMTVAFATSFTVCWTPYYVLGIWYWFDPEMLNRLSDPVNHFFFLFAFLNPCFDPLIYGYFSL
Chain of KiSS-1 receptor (Homo sapiens) (Q969F8 whole entry, looked up): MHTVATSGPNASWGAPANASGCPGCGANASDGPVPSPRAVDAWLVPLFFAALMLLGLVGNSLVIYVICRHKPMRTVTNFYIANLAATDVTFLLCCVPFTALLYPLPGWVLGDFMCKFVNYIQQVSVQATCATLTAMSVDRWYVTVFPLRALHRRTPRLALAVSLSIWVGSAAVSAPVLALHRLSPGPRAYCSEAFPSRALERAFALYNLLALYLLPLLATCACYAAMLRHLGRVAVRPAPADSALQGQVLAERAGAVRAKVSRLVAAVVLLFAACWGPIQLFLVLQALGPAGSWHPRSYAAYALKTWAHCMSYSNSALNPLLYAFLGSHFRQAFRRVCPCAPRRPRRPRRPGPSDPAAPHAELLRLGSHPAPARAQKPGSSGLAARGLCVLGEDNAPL
Chain of 5-hydroxytryptamine receptor 2A (Homo sapiens) (P28223 whole entry, looked up): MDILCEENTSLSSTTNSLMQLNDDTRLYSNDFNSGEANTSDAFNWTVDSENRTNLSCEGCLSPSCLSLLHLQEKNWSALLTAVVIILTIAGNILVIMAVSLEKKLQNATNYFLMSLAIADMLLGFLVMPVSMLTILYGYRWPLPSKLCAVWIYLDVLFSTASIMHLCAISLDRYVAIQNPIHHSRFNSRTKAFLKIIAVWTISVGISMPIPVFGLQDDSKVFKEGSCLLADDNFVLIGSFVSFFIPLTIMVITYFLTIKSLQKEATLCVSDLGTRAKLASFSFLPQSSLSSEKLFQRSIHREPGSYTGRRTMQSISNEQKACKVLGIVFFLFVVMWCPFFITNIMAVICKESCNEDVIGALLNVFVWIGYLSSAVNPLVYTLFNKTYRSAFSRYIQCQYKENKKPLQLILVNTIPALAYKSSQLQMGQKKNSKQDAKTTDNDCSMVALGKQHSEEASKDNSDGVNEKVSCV
Chain of Muscarinic acetylcholine receptor M1 (Homo sapiens) (P11229 whole entry, looked up): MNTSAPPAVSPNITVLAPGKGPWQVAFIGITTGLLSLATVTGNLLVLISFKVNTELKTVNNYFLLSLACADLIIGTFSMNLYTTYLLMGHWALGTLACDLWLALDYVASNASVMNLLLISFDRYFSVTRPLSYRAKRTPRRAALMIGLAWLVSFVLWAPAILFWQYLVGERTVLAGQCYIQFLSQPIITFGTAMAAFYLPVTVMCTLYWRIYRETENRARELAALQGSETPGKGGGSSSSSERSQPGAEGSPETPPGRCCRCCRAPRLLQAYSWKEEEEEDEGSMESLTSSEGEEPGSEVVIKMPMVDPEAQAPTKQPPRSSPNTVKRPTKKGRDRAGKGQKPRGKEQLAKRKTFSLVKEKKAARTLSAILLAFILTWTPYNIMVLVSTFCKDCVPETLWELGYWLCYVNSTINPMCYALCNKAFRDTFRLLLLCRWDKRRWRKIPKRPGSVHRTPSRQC
Chain of Beta-2 adrenergic receptor (Homo sapiens) (P07550 whole entry, looked up): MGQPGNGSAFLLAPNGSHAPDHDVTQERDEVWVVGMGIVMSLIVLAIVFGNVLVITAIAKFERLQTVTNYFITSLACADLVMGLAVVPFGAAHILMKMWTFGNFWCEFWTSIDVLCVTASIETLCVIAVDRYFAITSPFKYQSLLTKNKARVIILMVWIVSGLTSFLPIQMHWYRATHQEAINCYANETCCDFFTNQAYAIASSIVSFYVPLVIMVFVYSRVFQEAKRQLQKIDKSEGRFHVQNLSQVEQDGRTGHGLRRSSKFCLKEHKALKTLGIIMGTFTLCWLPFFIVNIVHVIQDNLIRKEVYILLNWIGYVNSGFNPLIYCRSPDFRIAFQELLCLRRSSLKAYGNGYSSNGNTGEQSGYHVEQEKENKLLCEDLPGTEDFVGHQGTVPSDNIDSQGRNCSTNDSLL
Chain of D(2) dopamine receptor (Homo sapiens) (P14416 whole entry, looked up): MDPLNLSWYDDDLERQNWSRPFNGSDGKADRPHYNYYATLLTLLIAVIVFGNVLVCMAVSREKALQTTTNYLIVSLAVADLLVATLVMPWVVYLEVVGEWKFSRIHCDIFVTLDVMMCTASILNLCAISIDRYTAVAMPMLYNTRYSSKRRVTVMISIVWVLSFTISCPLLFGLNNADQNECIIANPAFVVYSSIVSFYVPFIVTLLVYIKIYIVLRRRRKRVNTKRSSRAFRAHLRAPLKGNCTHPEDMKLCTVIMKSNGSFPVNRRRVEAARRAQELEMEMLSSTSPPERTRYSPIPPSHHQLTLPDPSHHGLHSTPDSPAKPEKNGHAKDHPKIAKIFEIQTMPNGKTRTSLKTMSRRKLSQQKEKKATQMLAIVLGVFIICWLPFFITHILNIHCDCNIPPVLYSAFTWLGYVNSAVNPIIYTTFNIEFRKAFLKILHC

Regarding `COCC(C)N` (configuration not stated), the Potency result in assay [1], in assay [2], in [3], in assay [4], in assay [5] and in assay [6] was “inactive” throughout. Moreover, the Potency result in assay [7], in [8], in [9], in assay [10], in assay [11] and in assay [12] was “inactive” each time. Also, the Potency result in assay [13], in assay [14], in assay [15], in assay [16] and in assay [17] was “inactive” in each case.

For `O=C(O)c1cccnc1`, the Potency entry in assay [18], in assay [2], in assay [3], in assay [14], in assay [15] and in assay [16] was “inactive” in each case. In addition, the Potency result in assay [17] and in assay [19] was “inactive” each time.

With `CN(C)CCC(c1ccccc1)c1ccccn1` (configuration not stated), the Potency entry in assay [1], in [18], in assay [3], in assay [20], in assay [4] and in assay [5] was “inactive” throughout. The Potency result in [6], in assay [7], in assay [8], in assay [9], in [10] and in assay [12] was “inactive” each time. The Potency result in assay [13], in assay [14], in assay [15], in [16], in [17] and in [19] was “inactive” throughout. The Potency entry in assay [11] is “inactive and 3.26 µM (active)”.

Consider `CCN(CC)C(=O)c1cccc(C)c1`, for which the Potency entry in assay [1], in assay [2], in assay [3], in assay [5], in [6] and in assay [7] was “inactive” in each case. In addition, the Potency entry in assay [9], in assay [10], in [11], in [12], in assay [13] and in assay [14] was “inactive” in each case. The Potency entry in assay [15], in assay [16], in assay [17] and in [19] was “inactive” throughout.

On to `CC(=O)OC(C)(C)C1CC=C(C)CC1` (configuration not stated), for which the Potency result in assay [1], in assay [18], in assay [20], in [4], in [5] and in assay [6] was “inactive” each time. Moreover, the Potency result in assay [7], in assay [8], in assay [9], in assay [10], in assay [11] and in assay [12] was “inactive” each time. For the same compound, the Potency result in assay [13], in [14], in [15], in assay [16], in [17] and in [19] was “inactive” in each case.

On to `CNNCc1ccc(C(=O)NC(C)C)cc1`, for which the Potency entry in assay [18], in assay [2], in assay [20], in assay [4], in [5] and in [6] was “inactive” in each case. Moreover, the Potency result in [7], in assay [8], in assay [13], in assay [14], in [16] and in assay [17] was “inactive” each time. In addition, the Potency result in assay [19] was “inactive”.

On to `COCC(C)O` (configuration not stated), for which the Potency entry in assay [1], in assay [18], in assay [2], in [20], in assay [4] and in assay [5] was “inactive” each time. The Potency result in assay [7], in assay [8], in [9], in [10], in assay [11] and in [12] was “inactive” each time. In addition, the Potency entry in [13], in [14], in assay [15], in assay [17] and in [19] was “inactive” each time.

As for `COC(=O)[C@H](Cc1ccccc1)NC(=O)[C@@H](N)CC(=O)O` (H-Asp-Phe-OMe), the Potency result in assay [1], in [18], in assay [3], in assay [20], in assay [4] and in assay [5] was “inactive” each time. In addition, the Potency entry in [6], in assay [7], in assay [8], in assay [9], in assay [10] and in assay [11] was “inactive” each time. Besides, the Potency result in [12], in assay [13], in assay [14], in assay [15], in [16] and in assay [17] was “inactive” each time. Moreover, in assay [19], the Potency entry was “inactive”.
